What all share (assay): yeast three-hybrid, YBZ-1, SC-Leu-His + 0.5 mM 3-AT, 4 days
Conditions in all cases: tags: N-Gal4 AD-HA kept; label: inside an RPR1-promoter hybrid RNA with tandem MS2 sites; ssRNA

One experiment concerns the target PUM1 PUF domain R1-RRN (Homo sapiens, UniProt Q14671 828-1176, S863R;Q867N). In outline: (§1)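 Sequencing with Illumina followed PCR amplification of the repeat regions from transformants grown four days on SC-Leu (input) or SC-Leu-His + 0.5 mM 3-AT (selection). The transformants were strain YBZ-1 with a LexA–MS2 coat fusion and a HIS3 reporter, carrying Pumilio-1 PUF domain libraries and matching RNA elements. The interaction score is the log change in variant frequency from input to selection, computed in log2 with a pseudocount of 1 for absent variants.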

Another experiment has as its target PUM1 PUF domain R1-YVK (Homo sapiens, UniProt Q14671 828-1176, S863Y;R864V;Q867K). In short, it runs like this:
as §1

Another experiment deals with PUM1 PUF domain R8-KHC (Homo sapiens, UniProt Q14671 828-1176, N1122K;Y1123H;Q1126C). In outline:
as §1

Another experiment addresses PUM1 PUF domain R3-RCW (Homo sapiens, UniProt Q14671 828-1176, C935R;R936C;Q939W). In outline:
as §1

The next experiment addresses PUM1 PUF domain R3-IYD (Homo sapiens, UniProt Q14671 828-1176, C935I;R936Y;Q939D). In short, it runs like this:
as §1

The target of another experiment is PUM1 PUF domain R5-KRV (Homo sapiens, UniProt Q14671 828-1176, C1007K;Q1011V). In outline:
as §1

The next experiment concerns the target PUM1 PUF domain R7-RGG (Homo sapiens, UniProt Q14671 828-1176, S1079R;N1080G;E1083G). In short, it runs like this: as §1
In another experiment the target is T1, PUM1 PUF domain R6-TFA (Homo sapiens, UniProt Q14671 828-1176, N1043T;Y1044F;Q1047A).
T1 sequence: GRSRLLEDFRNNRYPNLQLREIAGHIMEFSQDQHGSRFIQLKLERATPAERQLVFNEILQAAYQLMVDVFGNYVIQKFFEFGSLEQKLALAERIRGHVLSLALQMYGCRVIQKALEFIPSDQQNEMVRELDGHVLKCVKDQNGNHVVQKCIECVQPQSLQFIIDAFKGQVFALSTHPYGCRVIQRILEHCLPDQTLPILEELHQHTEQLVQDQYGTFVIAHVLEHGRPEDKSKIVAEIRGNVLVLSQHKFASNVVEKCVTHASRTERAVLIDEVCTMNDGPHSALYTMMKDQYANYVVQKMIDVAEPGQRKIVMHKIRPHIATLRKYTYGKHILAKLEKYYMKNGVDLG
In outline:
as §1

The next experiment addresses PUM1 PUF domain R4-RHL (Homo sapiens, UniProt Q14671 828-1176, N971R;Q975L). In outline: as §1

Consider “GGCUAGAACUAGUGGAUCCCCCGGCGCCCGGCGGCUCGAGCCCGGGUAAGUGUAAAUCGUCUGCAUGCCGCCGGGCGCCAUGCCUGCAGGUCGACUCUAGAAAACAUG”, for which the binding signal with PUM1 PUF domain R1-RRN was 5.26 log2 enrichment (interaction score); with PUM1 PUF domain R1-YVK, 1.62 log2 enrichment (interaction score).

Consider “GGCUAGAACUAGUGGAUCCCCCGGCGCCCGGCGGCUCGAGCCCGGGUAAGUGUAAAUGGUCUGCAUGCCGCCGGGCGCCAUGCCUGCAGGUCGACUCUAGAAAACAUG”, for which the binding signal with PUM1 PUF domain R1-RRN was 2.89 log2 enrichment (interaction score).

In the case of “GGCUAGAACUAGUGGAUCCCCCGGCGCCCGGCGGCUCGAGCCCGGGUAAGCGUAAAUAGUCUGCAUGCCGCCGGGCGCCAUGCCUGCAGGUCGACUCUAGAAAACAUG”, the binding signal with PUM1 PUF domain R8-KHC was 5.19 log2 enrichment (interaction score).

As to “GGCUAGAACUAGUGGAUCCCCCGGCGCCCGGCGGCUCGAGCCCGGGUAAGUGUAAGUAGUCUGCAUGCCGCCGGGCGCCAUGCCUGCAGGUCGACUCUAGAAAACAUG”, the binding signal with PUM1 PUF domain R3-RCW is 3 log2 enrichment (interaction score).

Consider “GGCUAGAACUAGUGGAUCCCCCGGCGCCCGGCGGCUCGAGCCCGGGUAAGUGUAAUUAGUCUGCAUGCCGCCGGGCGCCAUGCCUGCAGGUCGACUCUAGAAAACAUG”, for which the binding signal with PUM1 PUF domain R3-RCW was 3.79 log2 enrichment (interaction score); with PUM1 PUF domain R3-IYD, 2.12 log2 enrichment (interaction score).

For “GGCUAGAACUAGUGGAUCCCCCGGCGCCCGGCGGCUCGAGCCCGGGUAAGUGUCAAUAGUCUGCAUGCCGCCGGGCGCCAUGCCUGCAGGUCGACUCUAGAAAACAUG”, in the experiment with PUM1 PUF domain R5-KRV, the binding signal was 4.1 log2 enrichment (interaction score).

For the sequence “GGCUAGAACUAGUGGAUCCCCCGGCGCCCGGCGGCUCGAGCCCGGGUAAGUGUAAAUUGUCUGCAUGCCGCCGGGCGCCAUGCCUGCAGGUCGACUCUAGAAAACAUG”, the binding signal in the experiment with PUM1 PUF domain R1-YVK was 2.55 log2 enrichment (interaction score).

As to “GGCUAGAACUAGUGGAUCCCCCGGCGCCCGGCGGCUCGAGCCCGGGUAAGUCUAAAUAGUCUGCAUGCCGCCGGGCGCCAUGCCUGCAGGUCGACUCUAGAAAACAUG”, the binding signal in the experiment with PUM1 PUF domain R7-RGG is 1.37 log2 enrichment (interaction score).

As to “GGCUAGAACUAGUGGAUCCCCCGGCGCCCGGCGGCUCGAGCCCGGGUAAGUUUAAAUAGUCUGCAUGCCGCCGGGCGCCAUGCCUGCAGGUCGACUCUAGAAAACAUG”, in the experiment with PUM1 PUF domain R7-RGG, the binding signal was 3.65 log2 enrichment (interaction score).

“GGCUAGAACUAGUGGAUCCCCCGGCGCCCGGCGGCUCGAGCCCGGGUAAGUGUAAAUAGUCUGCAUGCCGCCGGGCGCCAUGCCUGCAGGUCGACUCUAGAAAACAUG”: the results for the binding signal with PUM1 PUF domain R6-TFA, in the experiment with PUM1 PUF domain R4-RHL and with PUM1 PUF domain R3-IYD were 3.93 log2 enrichment (interaction score), 3.62 log2 enrichment (interaction score) and 3.08 log2 enrichment (interaction score), respectively.

Source of the values: paper PMC8384837, “Expanding the binding specificity for RNA recognition by a PUF domain”.
